E coli Lon inh: inhibitors of E. coli Lon protease; 360,000 compounds, 0.42% hits; inhibition, % at 7.94 µM; purified E. coli Lon protease, fluorescence polarization; P0A9M0; in the data active = inhibition above about 13%, passing the limit was not always enough;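 also: 0% = enzyme with probe and DMSO and 100% = no enzyme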
Rin1-Abl PPI inh: blocks binding of human Rin1 to Abl. P00519+Q13671. TR-FRET Rin1/Abl binding, biochemical. inhibition, % at 7.35 µM. 360,000 compounds, 0.4% hits. AID 588664; in the data active = inhibition above about 5%, passing the limit was not always enough
PAFAH1B3 inh: blocks human PAF acetylhydrolase 1B catalytic subunit 3. inhibition, % at 3.39 µM. 340,000 compounds, 0.28% hits. recombinant PAFAH1B3, FP-rhodamine probe, fluorescence polarization. AID 492972;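 active = inhibition above the screen-wide average of all tested compounds plus 3 SD, cut at about 25% in these data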;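 also: 0% = enzyme with DMSO only and 100% = wells lacking PAFAH1B3 protein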
Target sequence (Q15102 whole entry, looked up): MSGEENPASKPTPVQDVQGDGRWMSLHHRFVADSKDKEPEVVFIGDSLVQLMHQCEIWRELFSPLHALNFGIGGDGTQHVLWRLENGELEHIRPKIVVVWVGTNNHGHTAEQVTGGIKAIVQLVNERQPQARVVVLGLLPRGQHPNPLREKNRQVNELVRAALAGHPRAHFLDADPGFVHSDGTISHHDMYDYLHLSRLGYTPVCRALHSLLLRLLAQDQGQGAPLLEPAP
PAFAH2 FP inh: PAFAH2 (human) inhibition; inhibition, % at 3.39 µM; recombinant PAFAH2, FP-rhodamine activity probe, fluorescence polarization; Q99487; 340,000 compounds, 0.99% hits; AID 492956;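 active = inhibition above the mean over all tested compounds plus 3 SD, cut at about 30% in these data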;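 also: inhibitors block probe labeling of enzyme so polarization drops; 0% = enzyme with DMSO and 100% = wells lacking PAFAH2 protein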
PAFAH1B2 FP inh: inhibitors of human PAFAH1B2; recombinant PAFAH1B2, FP-rhodamine activity probe, fluorescence polarization; 340,000 compounds, 1.2% hits; P68402; inhibition, % at 3.39 µM; AID 492953;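 active = inhibition above the mean of all tested compounds plus 3 SD, cut at about 24% in these data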;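 also: 0% = enzyme with DMSO and 100% = wells lacking PAFAH1B2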
Target sequence (P68402 whole entry, looked up): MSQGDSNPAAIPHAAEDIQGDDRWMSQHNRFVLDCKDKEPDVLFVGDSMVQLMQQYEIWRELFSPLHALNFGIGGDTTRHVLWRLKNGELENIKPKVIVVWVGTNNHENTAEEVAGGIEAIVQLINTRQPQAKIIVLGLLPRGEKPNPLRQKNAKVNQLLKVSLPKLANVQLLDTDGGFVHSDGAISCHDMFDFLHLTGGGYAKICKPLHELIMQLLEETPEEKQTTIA
pPAFAH inh: pPAFAH (human) enzyme inhibition; inhibition, % at 3.39 µM; 330,000 compounds, 1.5% hits; recombinant pPAFAH, FP-rhodamine probe fluorescence polarization;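 active = inhibition above the mean inhibition across the screen plus 3 SD, cut at about 25% in these data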;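 also: inhibitors block binding of the rhodamine activity-based probe so polarization drops; 0% = enzyme with DMSO and 100% = wells lacking pPAFAH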
PAFAH2 confirm: confirmation of human PAFAH2 inhibitors; shares compounds with PAFAH2 FP inh; recombinant PAFAH2, FP-rhodamine activity probe, fluorescence polarization; inhibition, % at 3.39 µM; 2,300 compounds, 65% hits;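 active = mean inhibition over three repeats above a set limit taken from the earlier primary screen, cut at about 30% in these data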;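 also: inhibitor blocks binding of rhodamine activity probe so polarization falls; 0% = enzyme with DMSO and 100% = wells lacking PAFAH2 protein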
An asterisk follows results filed as active; . = no result shown. Most compounds without a hit are left out; they make up all but 3.1% or so of the library.

SMILES	E coli Lon inh	Rin1-Abl PPI inh	PAFAH1B3 inh	PAFAH2 FP inh	PAFAH1B2 FP inh	pPAFAH inh	PAFAH2 confirm
O=C(Oc1ccc(N(C(=O)c2ccncc2)S(=O)(=O)c2ccc(F)cc2)cc1)c1ccncc1	-6	3	-2	7	4	6	.
O=C(COC(=O)C1CC2C=CC1C2)Nc1cccc(S(=O)(=O)N2CCOCC2)c1 (configuration not stated)	-7	-1	1	41*	4	6	28
CCOc1ccc(NC(=O)CN(C)Cc2ccc3c(c2)OCO3)cc1S(=O)(=O)N1CCCC1	4	4	0	4	8	0	.
COc1ccc(C(=O)OCC(=O)Nc2cccc(S(=O)(=O)N3CCCCCC3)c2)cc1[N+](=O)[O-]	-12	-1	-2	38*	-4	.	26
COc1ccc(NC(=O)/C(Cl)=C(/Cl)S(=O)(=O)Cc2ccccc2)cn1	-6	4	0	41*	8	.	19
COc1cccc(/C=C/C(=O)OCC(=O)Nc2cc(C(F)(F)F)ccc2Cl)c1	-2	1	2	33*	-3	2	24
O=C(NNC1=NS(=O)(=O)c2ccccc21)c1ccccc1Cl	2	0	-2	-8	1	1	.
O=C1c2ccccc2[C@@H]2C[C@@H](O)[C@H](Nc3cccc(C(F)(F)F)c3)CCN12	-14	1	11	40*	5	23	30*
CCCCNC(=O)COC(=O)c1ccc(Cl)c(S(=O)(=O)N2CCCC2)c1	2	0	9	44*	4	13	21
Cc1ccc(C(=O)Oc2oc(-c3ccccc3)nc2C=Nc2ccc(N(C)C)cc2)cc1	-12	-2	-3	2	10	0	.
COc1ccc(/C=C/C(=O)OCC(=O)NCCC2=CCCCC2)cc1S(=O)(=O)N1CCOCC1	-4	0	0	65*	-2	-2	44*
Cc1ccc(S(=O)(=O)N(C)C)cc1NC(=O)COC(=O)c1ccc2c(c1)NC(=O)CS2	-5	-3	8	52*	4	4	43*
Cc1ccc(NC(=O)COC(=O)c2ccco2)cc1C	5	2	-1	77*	6	-3	59*
O=C(CC1C(=O)NCCN1C(=O)Nc1ccc(F)cc1F)Nc1cc(Cl)ccc1Cl (configuration not stated)	12	2	10	8	5	3	.
CCN(CC)S(=O)(=O)c1ccc(/C=C/C(=O)OCC(=O)NNC(=O)c2ccc(OC)cc2)cc1	3	1	9	43*	2	21	28
Cc1ccc(N=C(NOC(=O)c2ccccc2)c2nonc2N)c(C)c1	-6	-3	-7	68*	-1	5	67*
CC(=O)Nc1ccc(C(=O)OCC(=O)c2ccc(F)cc2)cc1	9	1	5	38*	5	-9	36*
NS(=O)(=O)c1cccc(NS(=O)(=O)c2ccc(/C=C/C(=O)OCC(=O)c3ccccc3)cc2)c1	-3	-1	-1	58*	2	2	49*
CC1CN(c2ccc(Cl)cc2)c2nc3c(c(=O)[nH]c(=O)n3C)n2C1 (configuration not stated)	6	5	8	1	-2	.	.
O=c1oc(-c2ccco2)nc2c1cnn2-c1ccccc1	-3	-2	11	85*	9	2	59*
O=C(COC(=O)/C=C/c1ccccc1)NC(=O)NC1CCCCC1	0	5	-1	35*	0	9	25
COc1cccc(/C=C/C(=O)OCC(=O)Nc2ccc(Cl)c(S(=O)(=O)N(C)C)c2)c1	-2	2	-1	68*	-2	2	69*
O=C(NC1CCCC1)c1sc(=S)n2c1[nH]c(=O)c1ccccc12	-3	0	22	39*	22	15	32*
O=C(Nc1cccc(C(=O)N2CCCCC2)c1)c1ccccc1	10	0	12	-8	3	.	.
Cc1ccc(C(=O)c2ccccc2C(=O)OCC(=O)Nc2cccc([N+](=O)[O-])c2)cc1	-2	-1	-10	73*	-1	11	77*
SMILES	E coli Lon inh	Rin1-Abl PPI inh	PAFAH1B3 inh	PAFAH2 FP inh	PAFAH1B2 FP inh	pPAFAH inh	PAFAH2 confirm
Cc1cccc(C(=O)N2CCN(S(=O)(=O)N3CCCCCC3)CC2)c1	14	-1	1	3	1	2	.
CCOC1=C2CN(S(=O)(=O)c3ccc(C)cc3)[C@H](c3ccccc3)C[C@@H]2N(S(=O)(=O)c2ccccc2C)[C@H](c2ccccc2)C1	-2	2	.	.	.	.	.
CC(CNC(=O)COC(=O)c1cccs1)c1ccccc1 (configuration not stated)	-11	2	6	75*	1	1	73*
O=C(O)c1cnn2c(-c3ccccc3)ccnc12	0	-1	9	1	7	1	.
COc1cc(OC)c(N(C)S(=O)(=O)c2cccc(C(=O)OCC(=O)N(C)C3CCCCC3)c2)cc1Cl	-8	-1	-7	40*	0	.	27
Cc1ccc(OCc2ccc(Br)cc2)c([N+](=O)[O-])n1	.	.	.	.	.	4	.
CCCCNC(=O)c1onc(CSc2ccccc2C)c1C(=O)O	4	1	8	30*	12	4	35*
COc1cccc(/C=C/C(=O)OCC(=O)NCCC2=CCCCC2)c1	4	0	10	46*	3	10	31*
O=C(OCc1nc(-c2ccccc2Cl)no1)c1ccco1	-2	-6	6	42*	0	-2	41*
CCC(c1nnnn1-c1ccc2c(c1)OCCO2)N1CCN(c2ccc(F)cc2)CC1 (configuration not stated)	3	.	.	.	.	.	.
COc1ccc(/C=C/C(=O)c2ccc(OC)cc2OC)cc1	2	-1	3	-7	2	-4	.
Cc1cccc(C(=O)NCC(=O)OCC(=O)NC2CCCCC2)c1	-10	2	5	57*	2	5	41*
COC(=O)C1=CN(Cc2ccccc2)C=C(C(=O)OC)C1c1cc(F)ccc1F	-7	2	8	9	6	0	.
c1ccc(-c2csc(NC3CCCCC3)n2)cc1	-9	-2	-4	0	3	4	.
O=C(O)c1cc(Cl)n[nH]c1=O	3	3	.	.	.	.	.
COc1ccc(N2C(=O)C3[C@@H](C2=O)C2(Cl)C(Cl)=C(Cl)C3(Cl)C2(OC)OC)cc1 (some centres not stated)	9	2	-1	33*	4	4	31*
CCN(CC)S(=O)(=O)c1ccc(/C=C/C(=O)OCC(=O)Nc2ccc(C(N)=O)cc2)cc1	-9	-1	-10	-7	-4	-2	.
O=C(/C=C/c1ccco1)NC(=S)Nc1ccccc1O	-11	1	.	.	.	23	.
